Only some compounds are listed: those with a hit (about 21% of all), similar ones and a draw of the others.
DRD3 antagonist: qHTS of D3 Dopamine Receptor Antagonist: qHTS. D3R cells, DiscoveRx beta-arrestin luminescence, antagonist mode; active compounds read low. max response, negative = inhibition, %. D(3) dopamine receptor (Homo sapiens), P35462. AID 652054, 2013. hit rate 2.5% among 360,000; in the data active = max response below about -50%; inconclusive = no clear call, values can overlap the other calls; note: % is set by controls: 0 for no effect and ±100 for the full control effect
Target sequence (P35462 whole entry, looked up): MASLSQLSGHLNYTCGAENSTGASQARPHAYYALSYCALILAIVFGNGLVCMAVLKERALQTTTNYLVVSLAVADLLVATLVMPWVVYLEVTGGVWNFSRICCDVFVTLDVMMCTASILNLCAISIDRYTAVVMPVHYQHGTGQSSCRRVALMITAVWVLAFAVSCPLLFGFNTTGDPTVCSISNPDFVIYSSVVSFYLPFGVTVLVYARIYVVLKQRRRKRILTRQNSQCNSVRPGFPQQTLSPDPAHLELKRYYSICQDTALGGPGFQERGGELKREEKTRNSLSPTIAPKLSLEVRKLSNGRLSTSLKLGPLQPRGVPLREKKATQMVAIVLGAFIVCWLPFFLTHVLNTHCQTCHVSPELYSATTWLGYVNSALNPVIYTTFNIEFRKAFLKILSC
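Cells expressing the human receptor were seeded at 1500 cells/well, incubated overnight at 37 degrees C in 5% CO2, then exposed to library compounds with dopamine controls for 90 minutes at 37 degrees C before luminescent detection.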
ClpP mod: qHTS Assay for Activators of ClpP; ATP-dependent Clp protease proteolytic subunit (Bacillus subtilis (strain 168)), P80244; purified B. subtilis ClpP, FRET peptide cleavage, 20 min; Potency, µM (top dose mostly 57.5 µM), for inactives: top-dose activity change, negative = active; hit rate 1.9% among 340,000; active = well fitted falling curve with a large enough effect; inconclusive = small, poorly fitted or top-dose-only effect; inactive = no such curve, though single readings can be large or run the other way; note: potency is the fitted concentration of half-maximal effect; the source files actives as falling curves though it sought activators and does not explain the sign; nearly all actives have a fitted effect of over 65% in size
Target sequence (P80244 whole entry, looked up): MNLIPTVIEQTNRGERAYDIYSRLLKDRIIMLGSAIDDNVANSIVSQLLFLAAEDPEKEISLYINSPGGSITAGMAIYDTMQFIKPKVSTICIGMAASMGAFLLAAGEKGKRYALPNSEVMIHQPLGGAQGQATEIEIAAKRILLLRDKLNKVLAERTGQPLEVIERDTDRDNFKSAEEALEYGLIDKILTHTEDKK
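FRET quenching reversal measured ClpP activation: 10 microg/mL B. subtilis ClpP at pH 8 with the FRET-FV decapeptide, read at 430 nm after 320 nm excitation. The 20-min minus 0-min signal was scaled between DMSO/no-enzyme wells and ADEP (5.8 microM final).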
TDP1 cell CPT: qHTS for Inhibitors of human tyrosyl-DNA phosphodiesterase 1 (TDP1): qHTS in cells in presence of CPT | AID 686979, 2013 | hit rate 12% among 420,000 | chicken DT40 Tdp1-/-;hTDP1 cells + 20 nM CPT, ATP luminescence, 48 h | Potency, µM (top dose mostly 46.2 µM), for inactives: top-dose activity change, negative = growth inhibition, hits mostly inhibitors; note: potency is the fitted concentration of half-maximal effect; % is set by controls: 0 for no effect and ±100 for the full control effect; nearly all actives have a fitted effect of over 55% in size
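Chicken DT40 Tdp1-/- cells complemented with human TDP1, 400 cells/well, exposed to compounds plus 20 nM camptothecin for at least 48 h at 37 C; viability read as ATP content by CellTiter-Glo luminescence.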
D3 ag: qHTS of D3 Dopamine Receptor Agonist: qHTS; D3R DiscoveRx beta-arrestin cells, luminescence, 90 min; max activation, %; hit rate 0.58% among 410,000; in the data active = max activation above about 30%; note: 0% is about no effect
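Cells at 1500/well, incubated overnight, then treated with pinned compounds (dopamine as control) for 90 min at 37 degrees C. DiscoveRx reagent added for 30 - 60 minutes at room temperature; luminescence read.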
TDP1 cell noCPT: qHTS for Inhibitors of human tyrosyl-DNA phosphodiesterase 1 (TDP1): qHTS in cells in absence of CPT; DT40 Tdp1-/- hTDP1 cells, no CPT, ATP luminescence, 48 h; Potency, µM (highest dose often 46.2 µM), inactives show at the top dose activity change, negative = growth inhibition, actives largely listed as inhibitors; hit rate 15% among 420,000; AID 686978, 2013; note: potency is the fitted concentration of half-maximal effect; % is set by controls: 0 for no effect and ±100 for the full control effect; nearly all actives have a fitted effect of over 55% in size
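Cells were dispensed at 400 per well, compounds added by pin tool, plates incubated ≥48 hr at 37 °C, then CellTiter-Glo added for 30 min at room temperature before luminescence reading. Line: DT40 Tdp1-/- complemented with hTDP1; camptothecin omitted.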
IL1B secr inh: qHTS for Inhibitors of Inflammasome Signaling: IL-1-beta AlphaLISA Primary Screen | activity change, % at 57.5 µM | THP-1 LPS/ATP IL-1B secretion, AlphaLISA, 16 h; active compounds read low | hit rate 4.7% among 360,000; in the data active = activity change below about -50%; inconclusive = mostly about -30% to -49%; note: % is set by controls: 0 for no effect and ±100 for the full control effect
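Secreted IL-1B measured by AlphaLISA bead assay after 16 h compound exposure of THP-1 cells; compounds (final up to 57.5 uM) added 1 h before LPS (250 ng/mL) and ATP (1.25 mM) stimulation; lower signal means less secretion.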
* = called active by the depositor; ? = inconclusive; / = no result shown; [ ] = another dose, or the depositor's remark. Unless noted, calls come from the whole dose curve; as a rule, active = well fitted inhibition curve with a large enough effect; inconclusive = small, poorly fitted or top-dose-only effect; inactive = flat fitted curve, though single readings scatter.

SMILES | DRD3 antagonist | ClpP mod | TDP1 cell CPT | D3 ag | TDP1 cell noCPT | IL1B secr inh
COc1ccc2nc(NC(=O)C3CC(=O)N(c4ccccc4)C3)sc2c1 (stereo unspecified) | -8 | / | -18% | -8 | ? | -57*
CC(C)(C)c1cc(CCC(=O)Nc2ccncc2)cc(C(C)(C)C)c1O | 65 | 1% | -16% | 14 | -22% | ?
CC(Cc1ccccc1)NC(=S)CN1CCCC1=S (stereo unspecified) | 0 | -3% | -18% | -2 | 0% | -19
O=C(c1ccc(COc2ccc3c(c2)CCC3)o1)N1CCN(c2ccccc2)CC1 | 9 | -4% | 15µM* | 9 | ? | -73*
CCCCC(=O)Nc1nc(C)c(-c2csc(Nc3ccccc3OC)n2)s1 | 1 | -5% | 23µM* | 1 | ? | -19
COc1cc(C=C2NC(=O)NC2=O)ccc1O | ? | -5% | 1% | -14 | ? | -18
O=C(c1cc(-c2ccccc2)nc2ccccc12)N1CCOCC1 | 5 | -3% | 3% | 4 | -8% | 15
OCC1OC(n2nc3ccccc3n2)C(O)C(O)C1O (stereo unspecified) | -12 | 0% | -8% | -4 | -13% | 30
Cc1cc(N2CCN(C)CC2)nc2ccc(NC(=O)Nc3ccc(Cl)cc3)cc12 | / | 4% | ? | -5 | ? | /
CN(c1ccccc1)S(=O)(=O)c1cc(C(=O)NCc2ccco2)ccc1Cl | 24 | 0% | -14% | 8 | ? | ?
Cc1ccc(/C=C/C(=O)Nc2cccc3cccnc23)o1 | 16 | -2% | 12µM* | -6 | 12µM* | 0
COc1ccc(NC(=O)/C(C#N)=C/c2cc(C)n(-c3ccc(F)cc3)c2C)cc1 | / | -9% | -19% | -13 | -21% | /
COc1ccc(NC(=O)/C(C#N)=C/c2ncc([N+](=O)[O-])n2C)c(OC)c1 | -17 | / | ? | -13 | ? | 15
CC1CCN(C(=O)CSc2nc(N)c(NC(=O)c3ccccc3)c(=O)[nH]2)CC1 | 5 | -24% | 0% | 3 | -2% | 0
O=c1c2ccccc2n(Cc2c(F)cccc2Cl)c(=O)n1Cc1ccccc1 | / | -12% | ? | -4 | -25% | /
Cc1ccc(C(=O)NC(Cc2ccccc2C(F)(F)F)C(=O)O)cc1 (stereo unspecified) | ? | 1% | -3% | 40* | 0% | 10
COc1ccc(NC(=O)c2c(Cl)n(C)c3ccccc23)cc1 | ? | 1% | 8.2µM* | -2 | 8.2µM* | 18
CCOc1nc(-c2ccccc2)ccc1-c1noc(-c2ccc(OC)c(OC)c2)n1 | -4 | ? | ? | -2 | -8% | -7
Cc1c(C(=O)Nc2ccc(F)cc2)nnn1-c1cccc(C(F)(F)F)c1 | 10 | / | 7.3µM* | 5 | 9.2µM* | -8
CCOC(=O)c1ccccc1NC(=O)N1CCN(Cc2cc(=O)n3nc(-c4ccccc4)sc3n2)CC1 | / | 0% | -2% | 3 | -5% | /
CC1=CC2=NC(=O)/C(=C\c3cc(C)n(-c4cccc(Cl)c4)c3C)C(=N)N2O1 | -4 | 0% | ? | -14 | 9.2µM* | 1
CCNC(=O)N1c2ccc(OCC)cc2C(C)=CC1(C)C | -29 | -22% | ? | 0 | 18µM* | -12
CCN(C(=O)COC(=O)c1ccc(OCc2c(C)noc2C)cc1)c1ccccc1 | 21 | 25µM* | ? | -4 | 13µM* | -17
COCCn1c(=O)[nH]c2cc(C(=O)N3CCN(Cc4ccc5c(c4)OCO5)CC3)ccc2c1=O | -1 | -2% | -30% | 3 | -2% | 13
Cc1nccn1CC(=O)N/N=C/c1ccccc1O | 0 | / | ? | -13 | 21µM* | 120
SMILES | DRD3 antagonist | ClpP mod | TDP1 cell CPT | D3 ag | TDP1 cell noCPT | IL1B secr inh
O=C(CNC(=O)Cc1ccccc1)NCc1cccs1 | 0 | 2% | -13% | 0 | 0% | 5
CC(C)(C)c1ccccc1NC(=O)Nc1nc(C(N)Cc2ccc(F)cc2)cs1 (stereo unspecified) | 7 | -3% | ? | -1 | 21µM* | -53*
O=C(c1ccccc1)c1c[nH]cc1-c1ccccc1 | 26 | 1% | 0% | 4 | -12% | 1
Cc1ccc(CCNC(=O)C(C)n2nc(C)c3c(C)n(-c4ccc(C)cc4)nc3c2=O)cc1 (stereo unspecified) | / | -8% | 21µM* | -13 | 21µM* | /
CC(OC(=O)c1snc(C(=O)NC2CCCCC2)c1N)C(=O)NC(C)(C)C (stereo unspecified) | 9 | 28µM* | 14µM* | 2 | 13µM* | 0
CCOC(=O)N1CCN(C(=O)c2cn(CC)c3ccc(S(=O)(=O)N4CCOCC4)cc3c2=O)CC1 | 0 | -13% | -12% | 4 | 4% | -12
Cc1ccccc1OCC(=O)Nc1ccccc1C(=O)OCc1cc(=O)n2c(C)csc2n1 | / | 3% | 2.6µM* | 10 | 4.6µM* | /
C[C@]12CC[C@@H]3c4ccc(O)cc4CC[C@H]3[C@@H]1CC[C@@H]2OP(=O)(O)O | / | / | -6% | 0 | 0% | /
Cc1cccc(NC(=O)c2cc(-c3cc(C)cc(C)c3O)n[nH]2)c1 | 2 | -3% | ? | -2 | ? | -54*
CCN(CC)S(=O)(=O)c1cc(-c2nnc(-c3ccc(Br)cc3)o2)ccc1Br | -65* | -7% | 15µM* | -10 | 9.2µM* | ?
CCOC(=O)c1ccccc1NC(=O)COC(=O)c1ccc(OCC(=O)N2CCOCC2)c(OCC)c1 | 66 | -9% | ? | 17 | ? | 17
CCOC(=O)N1CCN(C(=S)Nc2ccc(C)cc2)CC1 | -1 | -12% | -16% | 0 | -7% | -8
Cc1cc(C)nc(Nc2nc(C(N)Cc3ccc(Cl)cc3)cs2)n1 (stereo unspecified) | 11 | 0% | 18µM* | -2 | 18µM* | ?
C1=C[C@@H]2CCN(Cc3ccccc3)Cc3cccc(c32)C1 | ? | -2% | -38% | -50 | ? | 19
COc1cc(OC)c(C2CC(=O)Nc3ccc4ccccc4c32)cc1OC (stereo unspecified) | / | -1% | -23% | -10 | ? | /
COc1cc(CNC2CCCC2)cc(OC)c1OC | 13 | -3% | 5% | -3 | -3% | -4

Screens from PubChem BioAssay.
